Assay results from PubChem BioAssay (NCATS).
Records with an inconclusive call do not appear. A call without a number means that no potency is given here. Calls of active or inactive are those of the source. Calls come from the whole dose curve; as a rule, active = well fitted curve in the direction sought with a large enough effect; inconclusive = small, poorly fitted or top-dose-only effect, or another doubt; inactive = no such curve, though single readings can be large; an effect the other way counts as inactive or inconclusive.

Tests used:
[1] = S16 Schwann cell viability assay (CellTiter-Glo assay) (AID 624031);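 note: cellular ATP luminescence as a viability measure; nearly all actives have a fitted effect of over 70% in size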
Procedure, shortened: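 This viability control uses native rat S16 Schwann cells grown in DMEM plus 10% FBS. After a 24 h compound treatment at 37 °C, CellTiter-Glo luminescence reports ATP content, scaled against DMSO-treated and cell-free wells.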

[2] = S16 Schwann cell PMP22 intronic element firefly luciferase assay (AID 624032); note: nearly all actives have a fitted effect of over 30% in size; note: potency is the fitted concentration of half-maximal effect
Procedure, shortened: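 Rat S16 Schwann cells stably carrying firefly luciferase driven by a PMP22 intronic element, in 10% FBS, treated 24 h at 37 C. ONE-Glo luminescence normalized to PTC124 control and DMSO (0%); curves classed by r2, magnitude and activity.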

3D7 = test: qHTS profiling for inhibitors of Plasmodium falciparum proliferation (AID 504749); note: nearly all actives have a fitted effect of over 60% in size; note: potency is the fitted concentration of half-maximal effect; details: P. falciparum in erythrocytes, SYBR Green DNA, 72 h; series mostly up to 28.7 µM
Procedure, shortened: (§1)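 P. falciparum-infected erythrocytes (0.3% parasitemia, 2.5% hematocrit) incubated with compound 72 h at 37 C, 5% CO2. Parasite DNA detected by SYBR Green after lysis, overnight at room temperature; normalised to 0.29 uM artemisinin and DMSO.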

AA1029 = test: as above; details: P. falciparum in erythrocytes, SYBR Green DNA, 72 h; series mostly up to 28.7 µM
Procedure, shortened: as §1

ATS189 = test: as above; details: P. falciparum in erythrocytes, SYBR Green DNA, 72 h; series mostly up to 28.7 µM
Procedure, shortened: as §1

ATS95 = test: as above; details: P. falciparum in erythrocytes, SYBR Green DNA, 72 h; series mostly up to 28.7 µM
Procedure, shortened: as §1

CP185 = test: as above; details: P. falciparum in erythrocytes, SYBR Green DNA, 72 h; series mostly up to 28.7 µM
Procedure, shortened: as §1

CP192 = test: as above; details: P. falciparum in erythrocytes, SYBR Green DNA, 72 h; series mostly up to 28.7 µM
Procedure, shortened: as §1

CP211 = test: as above; details: P. falciparum in erythrocytes, SYBR Green DNA, 72 h; series mostly up to 28.7 µM
Procedure, shortened: as §1

CP238 = test: as above; details: P. falciparum in erythrocytes, SYBR Green DNA, 72 h; series mostly up to 28.7 µM
Procedure, shortened: as §1

CP250 = test: as above; details: P. falciparum in erythrocytes, SYBR Green DNA, 72 h; series mostly up to 12.8 µM
Procedure, shortened: as §1

CP269 = test: as above; details: P. falciparum in erythrocytes, SYBR Green DNA, 72 h; series mostly up to 28.7 µM
Procedure, shortened: as §1

CP286 = test: as above; details: P. falciparum in erythrocytes, SYBR Green DNA, 72 h; series mostly up to 28.7 µM
Procedure, shortened: as §1

CP315 = test: as above; details: P. falciparum in erythrocytes, SYBR Green DNA, 72 h; series mostly up to 28.7 µM
Procedure, shortened: as §1

DFO2036 = test: as above; details: P. falciparum in erythrocytes, SYBR Green DNA, 72 h; series mostly up to 28.7 µM
Procedure, shortened: as §1

ECU = test: as above; details: P. falciparum in erythrocytes, SYBR Green DNA, 72 h; series mostly up to 28.7 µM
Procedure, shortened: as §1

FAB9 = test: as above; details: P. falciparum in erythrocytes, SYBR Green DNA, 72 h; series mostly up to 28.7 µM
Procedure, shortened: as §1

HB3 = test: as above; details: P. falciparum in erythrocytes, SYBR Green DNA, 72 h; series mostly up to 28.7 µM
Procedure, shortened: as §1

N140 = test: as above; details: P. falciparum in erythrocytes, SYBR Green DNA, 72 h; series mostly up to 28.7 µM
Procedure, shortened: as §1

TAB109 = test: as above; details: P. falciparum in erythrocytes, SYBR Green DNA, 72 h; series mostly up to 12.8 µM
Procedure, shortened: as §1

Compound | Potency [1] | Potency [2] | Potency (3D7) | Potency (AA1029) | Potency (ATS189) | Potency (ATS95) | Potency (CP185) | Potency (CP192) | Potency (CP211) | Potency (CP238) | Potency (CP250) | Potency (CP269) | Potency (CP286) | Potency (CP315) | Potency (DFO2036) | Potency (ECU) | Potency (FAB9) | Potency (HB3) | Potency (N140) | Potency (TAB109)
CC[C@@H]1[C@@H]2C[C@H]3[C@H]4N(C)c5ccccc5[C@@]45C[C@@H]([C@@H]2[C@@H]5O)N3[C@H]1O | inactive | inactive | inactive | inactive | inactive | inactive | inactive | inactive | inactive | inactive | inactive | inactive | inactive | inactive | inactive | inactive | inactive | inactive | inactive | inactive
CNC[C@H](O)c1ccc(O)cc1 | inactive | inactive | inactive | inactive | inactive | inactive | inactive | inactive | inactive | inactive | inactive | inactive | inactive | inactive | inactive | inactive | inactive | inactive | inactive | inactive
C[C@H](NC(C)(C)C)C(=O)c1cccc(Cl)c1 | inactive | inactive | inactive | inactive | inactive | inactive | inactive | inactive | inactive | inactive | inactive | inactive | inactive | inactive | inactive | inactive | inactive | inactive | inactive | inactive
C[C@@]12CC[C@H]3[C@@H](CC[C@@H]4C[C@H]5S[C@H]5C[C@]43C)[C@H]1CC[C@H]2O | inactive | 7.75 µM (active) | inactive | inactive | inactive | inactive | inactive | inactive | inactive | inactive | inactive | inactive | inactive | inactive | inactive | inactive | inactive | inactive | inactive | inactive
CC(C)N(CC[C@@](C(N)=O)(c1ccccc1)c1ccccn1)C(C)C | inactive | inactive | inactive | inactive | inactive | inactive | inactive | inactive | inactive | inactive | inactive | inactive | inactive | inactive | inactive | inactive | inactive | inactive | inactive | inactive
CCN[C@]1(c2cccs2)CCCCC1=O | inactive | inactive | inactive | inactive | inactive | inactive | inactive | inactive | inactive | inactive | inactive | inactive | inactive | inactive | inactive | inactive | inactive | inactive | inactive | inactive
CC(=O)OCC(=O)[C@@H]1CC[C@H]2[C@H]3CC[C@H]4C[C@@H](O)CC[C@]4(C)[C@@H]3C(=O)C[C@@]12C | inactive | inactive | inactive | inactive | inactive | inactive | inactive | inactive | inactive | inactive | inactive | inactive | inactive | inactive | inactive | inactive | inactive | inactive | inactive | inactive
C#CCN(C)[C@@H](C)Cc1ccccc1 | – | inactive | inactive | inactive | inactive | inactive | inactive | inactive | inactive | inactive | – | inactive | inactive | inactive | inactive | inactive | inactive | inactive | inactive | –
CC[C@]1(c2cccc(O)c2)CCCCN(C)C1 | inactive | inactive | inactive | – | – | – | – | – | – | – | inactive | – | inactive | inactive | – | inactive | inactive | inactive | 3.98 µM (active) | inactive
NCC[C@H](O)C(=O)N[C@H]1C[C@@H](N)[C@@H](O[C@H]2O[C@@H](CN)[C@@H](O)[C@@H](O)[C@@H]2N)[C@@H](O[C@H]2O[C@@H](CO)[C@@H](O)[C@@H]2O)[C@@H]1O | inactive | inactive | inactive | inactive | inactive | inactive | inactive | inactive | inactive | inactive | inactive | inactive | inactive | inactive | inactive | inactive | inactive | inactive | inactive | inactive
COc1ccc2c(c1OC)CN1CCc3cc4c(cc3[C@H]1C2)OCO4 | inactive | inactive | – | 2.51 µM (active) | – | 2.51 µM (active) | 2.51 µM (active) | 2.03 µM (active) | 2.03 µM (active) | 3.55 µM (active) | – | 2.03 µM (active) | – | 3.61 µM (active) | – | – | 3.16 µM (active) | – | – | 2.24 µM (active)
C[C@@H]1O[C@H](O[C@@H]2C=C3CC[C@H]4[C@@H](CC[C@]5(C)[C@@H](c6ccc(=O)oc6)CC[C@]45O)[C@@]3(C)CC2)[C@@H](O)[C@H](O)[C@@H]1O | inactive | – | inactive | inactive | inactive | inactive | inactive | inactive | inactive | inactive | inactive | inactive | inactive | inactive | inactive | inactive | inactive | inactive | inactive | inactive
CN[C@@H](C)[C@H]1CC[C@@H](N)[C@@H](O[C@@H]2[C@@H](O)[C@@H](O[C@H]3OC[C@@](C)(O)[C@@H](NC)[C@@H]3O)[C@H](N)C[C@@H]2N)O1 (tested in a mixture with another compound) | inactive | inactive | inactive | inactive | inactive | inactive | inactive | inactive | inactive | inactive | inactive | inactive | inactive | inactive | inactive | inactive | inactive | inactive | inactive | inactive
C[N+]1([O-])[C@@H]2CC[C@H]1CC(OC(=O)[C@@H](CO)c1ccccc1)C2 (some centres undefined) | inactive | inactive | inactive | inactive | inactive | inactive | inactive | inactive | inactive | inactive | inactive | inactive | inactive | inactive | inactive | inactive | inactive | inactive | inactive | inactive
CC(=O)O[C@H]1CC[C@@]2(C)C(=CC[C@@H]3[C@H]2CC[C@]2(C)C(=O)CC[C@H]32)C1 | inactive | inactive | inactive | inactive | inactive | inactive | inactive | inactive | inactive | inactive | inactive | inactive | inactive | inactive | inactive | inactive | inactive | inactive | inactive | inactive
COc1cc2c(cc1OC)[C@@]13CCN4CC5=CCOC6CC(=O)N2C1[C@H]6[C@@H]5C[C@@H]43 (some centres undefined) | inactive | inactive | inactive | inactive | inactive | inactive | inactive | inactive | inactive | inactive | inactive | inactive | inactive | inactive | inactive | inactive | inactive | inactive | inactive | inactive
CNc1ccc(C(=O)CC(O)CCC(C)C2OC(=O)CC(O)CC(=O)CC(O)CC(O)CC(O)CC(O)CC3(O)CC(O)C(C(=O)OC)C(CC(O[C@@H]4OC(C)C(O)C(N)C4O)/C=C/C=C/C=C/C=C/C=C/C=C/C=C/C2C)O3)cc1 (some centres undefined) | – | – | inactive | inactive | inactive | inactive | inactive | inactive | inactive | inactive | inactive | inactive | inactive | inactive | inactive | inactive | inactive | inactive | inactive | inactive
CN(C)[C@@H]1C(=O)C(C(N)=O)=C(O)[C@]2(O)C(=O)C3=C(O)c4c(O)ccc(Cl)c4[C@](C)(O)[C@H]3C[C@@H]12 | inactive | inactive | inactive | inactive | inactive | inactive | inactive | inactive | inactive | inactive | inactive | inactive | inactive | inactive | inactive | inactive | inactive | inactive | inactive | inactive
O=c1ccc2cc(O[C@H]3O[C@@H](CO)[C@@H](O)[C@@H](O)[C@@H]3O)c(O)cc2o1 | inactive | inactive | – | inactive | inactive | inactive | inactive | inactive | inactive | inactive | inactive | inactive | inactive | inactive | inactive | inactive | inactive | inactive | inactive | inactive
Clc1ccc([C@@H](OCCN2CCCCC2)c2ccccc2)cc1 | – | inactive | inactive | – | 3.16 µM (active) | – | inactive | inactive | inactive | inactive | inactive | – | 3.55 µM (active) | inactive | inactive | – | inactive | 7.94 µM (active) | 3.98 µM (active) | –
COc1cc(N)c(Cl)cc1C(=O)N[C@@H]1CN2CCC1CC2 | inactive | inactive | inactive | inactive | inactive | inactive | inactive | inactive | inactive | inactive | inactive | inactive | inactive | inactive | inactive | inactive | inactive | inactive | inactive | inactive
CNC(C)[C@@H](O)c1ccccc1 (some centres undefined) | inactive | inactive | inactive | inactive | inactive | inactive | inactive | inactive | inactive | inactive | inactive | inactive | inactive | inactive | inactive | inactive | inactive | inactive | inactive | inactive
CCC(C)C1O[C@]2(C=CC1C)CC1CC(C/C=C(\C)[C@H](OC3CC(OC)C(O[C@H]4CC(OC)[C@@H](O)C(C)O4)C(C)O3)[C@@H](C)/C=C/C=C3\COC4C(O)C(C)=C[C@H](C(=O)O1)[C@@]34O)O2 (some centres undefined) | inactive | – | 11.2 µM (active) | 11.2 µM (active) | 11.2 µM (active) | 10 µM (active) | 11.2 µM (active) | 19 µM (active) | 12 µM (active) | – | 11.2 µM (active) | 15.1 µM (active) | – | – | 11.2 µM (active) | 8.91 µM (active) | – | – | 10 µM (active) | 8.91 µM (active)
